PubChem BioAssay AID651711 (Broad Institute, 2012)
“And” between values parts separate entries of the source, which are not always exact repeats. Equal values may be shown once. The whole screen tested about 350,000 compounds, of which about 180 (0.051%) were called active. The sample holds actives, similar compounds and a random draw of the others, so the mix is not that of the screen.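 Rule for the calls: active = mean replicate inhibition above about 25%, with every replicate also reaching it (limit read from the data, passing the limit was not always enough); inconclusive = only one of those two criteria met; inactive = neither criterion met.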

These compounds were tested against Protein disulfide-isomerase A6 (Homo sapiens) (UniProt Q15084) (assay: ERp5 (PDIA6) reductase activity blockers – biochemical, turbidity, absorbance 650 nm, single point, primary screen (AID 651711)). Details: ERp5 insulin aggregation, 90 min, at 9.99 µM, active compounds read high.
Protein disulfide-isomerase A6 (Homo sapiens), sequence (Q15084 whole entry, looked up): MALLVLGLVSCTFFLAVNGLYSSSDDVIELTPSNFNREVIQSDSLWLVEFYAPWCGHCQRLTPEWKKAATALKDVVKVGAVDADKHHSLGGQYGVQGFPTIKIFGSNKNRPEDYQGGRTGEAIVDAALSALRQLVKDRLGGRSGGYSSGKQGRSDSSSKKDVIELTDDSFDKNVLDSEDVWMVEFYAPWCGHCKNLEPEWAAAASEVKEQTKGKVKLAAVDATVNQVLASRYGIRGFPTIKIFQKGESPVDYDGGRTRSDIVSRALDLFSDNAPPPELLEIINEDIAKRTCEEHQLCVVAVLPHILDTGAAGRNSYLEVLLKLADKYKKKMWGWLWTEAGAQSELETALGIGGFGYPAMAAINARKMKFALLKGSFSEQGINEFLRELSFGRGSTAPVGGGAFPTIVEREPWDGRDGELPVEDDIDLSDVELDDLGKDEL

| SMILES | inhibition |
| --- | --- |
| O=C(CC1CC1)N1[C@@H](CO)[C@@H](c2ccccc2)C12CN(S(=O)(=O)c1ccccc1)C2 | 7.09% (inactive) |
| COCC#Cc1cnc2c(c1)C(=O)N([C@H](C)CO)C[C@H](C)[C@H](CN(C)C(=O)CCN1CCCCC1)O2 | -2% (inactive) |
| C[C@@H]1CCCCO[C@H](CN(C)Cc2ccc(Cl)c(Cl)c2)[C@@H](C)CN([C@H](C)CO)C(=O)c2cc(NS(=O)(=O)c3cn(C)cn3)ccc2O1 | 1.36% (inactive) |
| CCCNC(=O)N1C[C@H](C)[C@@H](OC)CN(C)C(=O)c2ccc(NC(=O)CC)cc2OC[C@@H]1C | 7.86% (inactive) |
| CCN1C(=O)N[C@@H]2C[C@H](C(=O)N3CCCC3)[C@H](C)[C@H](c3ccccc3)C[C@@H]21 | 0.542% (inactive) |
| COCC(=O)Nc1ccc2c(c1)C(=O)N(C)[C@@H]1CC[C@@H](CC(=O)NCCCN(C)C)O[C@@H]1CO2 | -2.7% (inactive) |
| CO[C@H]1CN(C)C(=O)c2ccc(NC(=O)CC(F)(F)F)cc2OC[C@H](C)N(C(=O)C2CC2)C[C@H]1C | 3.96% (inactive) |
| C[C@@H]1CN([C@H](C)CO)C(=O)c2cc(NS(=O)(=O)c3ccc(F)cc3)ccc2O[C@@H]1CN(C)C(=O)Nc1cccc2ccccc12 | 13.7% (inactive) |
| COc1ccc(C#Cc2ccc([C@@H]3[C@@H](CO)N4C(=O)CN(C(=O)c5ccc(F)cc5)C[C@@H]34)cc2)cc1 | 6.45% (inactive) |
| O=C(c1cccc(F)c1)N1CC[C@@H]2[C@@H](CO)Nc3ccc(C#Cc4cccc(F)c4)cc3[C@@H]21 | -3.07% (inactive) |
| CC(C)NC(=O)N1[C@H](CNC(=O)CN(C)C)[C@@H](c2ccccc2)[C@@H]1CO | 6.83% (inactive) |
| CN(C)CC(=O)N1[C@@H](CO)[C@H](c2ccccc2)C12CN(C(=O)c1cccc(F)c1)C2 | 2.27% (inactive) |
| CCC(=O)N(C)C[C@H]1[C@H](c2ccc(-c3ccccc3F)cc2)[C@@H](CO)N1C(C)=O | -0.23% (inactive) |
| CO[C@@H](CN(C)C(=O)c1cnccn1)[C@@H](C)CN([C@@H](C)CO)S(=O)(=O)c1ccc(Cl)cc1 | 0.364% (inactive) |
| CCS(=O)(=O)N1[C@H](CO)[C@@H](c2ccc(C#CC(C)C)cc2)[C@@H]1C#N | 0.717% (inactive) |
| COc1ccc(S(=O)(=O)N(C)C[C@H]2Oc3ccc(NC(=O)C4CC4)cc3CC(=O)N([C@@H](C)CO)C[C@@H]2C)cc1 | 2.88% (inactive) |
| Cc1noc(C)c1NC(=O)N(C)C[C@@H]1Oc2ccc(NC(=O)C3CC3)cc2C(=O)N([C@H](C)CO)C[C@@H]1C | 7.46% (inactive) |
| Cc1ccc(-c2ccccc2[C@H]2[C@@H](C#N)N(c3ncc(-c4ccccc4)s3)[C@@H]2CO)cc1 | -0.798% (inactive) |
| CC(C)NC(=O)N(C)C[C@H]1OCCCC[C@@H](C)Oc2ccc(NS(C)(=O)=O)cc2C(=O)N([C@H](C)CO)C[C@H]1C | -1.99% (inactive) |
| Cc1ccc(S(=O)(=O)Nc2ccc3c(c2)C(=O)N([C@@H](C)CO)C[C@H](C)[C@H](CN(C)C(=O)Nc2ccc(C(F)(F)F)cc2)O3)cc1 | -3.11% (inactive) |
| CC(C)NC(=O)N1CC2(C1)[C@H](c1ccccc1)[C@H](CO)N2C(=O)C1CCOCC1 | 0.292% (inactive) |

| SMILES | inhibition |
| --- | --- |
| Cc1noc(C)c1S(=O)(=O)Nc1ccc2c(c1)C(=O)N([C@H](C)CO)C[C@H](C)[C@H](CN(C)S(C)(=O)=O)OCCCC[C@H](C)O2 | -0.161% (inactive) |
| C[C@@H]1CN([C@H](C)CO)C(=O)Cc2cc(NC(=O)Nc3ccccc3)ccc2O[C@@H]1CN(C)Cc1ccc(C(F)(F)F)cc1 | 1.88% (inactive) |
| O=C(NC1CCC1)[C@H]1[C@H](CO)[C@H]2Cn3c(ccc(-c4ccccc4)c3=O)[C@@H]1N2Cc1cocn1 | -0.224% (inactive) |
| O=C(NCC1CC1)[C@@H]1[C@@H](CO)[C@@H]2Cn3c(ccc(-c4ccncc4)c3=O)[C@@H]2N1Cc1cocn1 | 6.61% (inactive) |
| COc1ccc2c3c([nH]c2c1)[C@H](CO)N(Cc1ccccc1Cl)CC31CN(C(=O)C2CC2)C1 | 32% (active) |
| COc1ccc(NC(=O)N(C)C[C@@H]2Oc3ccc(NS(=O)(=O)c4ccc(OC)cc4)cc3CC(=O)N([C@H](C)CO)C[C@H]2C)cc1 | 8.49% (inactive) |
| CO[C@@H]1CN(C)C(=O)c2cc(NC(=O)c3ccccc3F)ccc2OC[C@@H](C)N(CC2CC2)C[C@H]1C | -2.62% (inactive) |
| C/C=C/c1ccc([C@H]2[C@@H](CO)N(C(=O)C3CC3)[C@@H]2CNC(=O)NC(C)C)cc1 | -0.982% (inactive) |
| COCC(=O)N[C@@H]1C[C@@H]2O[C@@H](CO)CC[C@@H]2O[C@@H]1CCc1ccc(-c2ccccc2)cc1 | -0.551% (inactive) |
| COCC#Cc1ccc([C@@H]2[C@@H](CO)N3C(=O)CN(C(=O)C4CCCC4)C[C@@H]23)cc1 | 0.681% (inactive) |
| CO[C@@H]1CN(C)C(=O)c2cc(NC(=O)Nc3cccc(F)c3)ccc2OC[C@H](C)N(C)C[C@@H]1C | 2.15% (inactive) |
| COc1ccc(Br)cc1/C=N/Nc1ccc(S(=O)(=O)Nc2ccccc2C(=O)O)cc1[N+](=O)[O-] | -6.38% (inactive) |
| COc1ccc2c3c([nH]c2c1)[C@@H](CO)N(Cc1cc(F)ccc1F)CC31CN(C(=O)C2CCC2)C1 | 0.016% (inactive) |
| Cc1ccc(S(=O)(=O)N(C)C[C@@H]2Oc3ccc(N(C)C)cc3C(=O)N([C@@H](C)CO)C[C@H]2C)cc1 | -2.31% (inactive) |
| CCC(=O)N1C[C@@H](O)COC[C@H]2O[C@H](CC(=O)NCC3CCCCC3)CC[C@@H]21 | -3.78% (inactive) |
| COc1cccc(C(=O)OCC(=O)c2[nH]c(C)c(C(C)=O)c2C)c1 | 27.2% (active) |
| COc1ccc(CN2C[C@@H](C)[C@H](OC)CN(C)C(=O)c3cc(NC(C)=O)ccc3OC[C@@H]2C)cc1 | 4.2% (inactive) |
| CO[C@@H]1CC[C@@H]2CCOc3c(C#N)cccc3C(=O)N(C)C[C@@H](OC)[C@@H](C)C(=O)N(C)C[C@H]1O2 | 0.649% (inactive) |
| C[C@@H]1CN([C@@H](C)CO)S(=O)(=O)c2ccc(C#CC(C)(C)O)cc2O[C@H]1CN(C)C(=O)CN(C)C | -0.244% (inactive) |
| COc1ccccc1NC(=O)Nc1ccc2c(c1)OC[C@H](C)NC[C@H](C)[C@@H](OC)CN(C)C2=O | 7.16% (inactive) |
| CO[C@@H]1CN(C)C(=O)c2cc(NC(=O)C3CCOCC3)ccc2OC[C@H](C)N(Cc2cccnc2)C[C@H]1C | 7.73% (inactive) |

| SMILES | inhibition |
| --- | --- |
| Cc1nc(NC(=O)C(C)(C)C)sc1[N+](=O)[O-] | 0.0535% (inactive) |
| C[C@@H]1CCCCO[C@H](CN(C)S(=O)(=O)c2ccc(Cl)cc2)[C@@H](C)CN([C@H](C)CO)C(=O)c2cc(NC(=O)Nc3ccc4c(c3)OCO4)ccc2O1 | 0.772% (inactive) |
| C[C@H](CO)N1C[C@H](C)[C@H](CN(C)Cc2ccc(C(=O)O)cc2)OCc2cn(nn2)CCCC1=O | -4.21% (inactive) |
| COCC(=O)Nc1ccc2c(c1)C(=O)N(C)[C@@H]1CC[C@H](CC(=O)NCC3CC3)O[C@@H]1CO2 | 7.57% (inactive) |
| C[C@@H]1CN([C@H](C)CO)C(=O)c2cc(-c3cncnc3)cnc2O[C@@H]1CN(C)Cc1ccc(Oc2ccccc2)cc1 | -1.07% (inactive) and -77.5% (inactive) |
| COc1ccccc1S(=O)(=O)N1C[C@@H](O)COC[C@H]2O[C@H](CC(=O)O)CC[C@@H]21 | -5.9% (inactive) |
| Cc1ccc(S(=O)(=O)N(C)C[C@@H]2OCc3ccccc3-c3c(n(C)c4ccccc34)C(=O)N([C@@H](C)CO)C[C@@H]2C)cc1 | 3.4% (inactive) |
| CNC(=O)C[C@@H]1CC[C@@H]2[C@@H](COc3ccc(NC(=O)Nc4ccccc4OC)cc3C(=O)N2C)O1 | 5.92% (inactive) |
| C[C@@H]1CN([C@@H](C)CO)C(=O)Cc2cc(NC(=O)CCN3CCOCC3)ccc2O[C@@H]1CN(C)C(=O)Nc1cccc2ccccc12 | 7.67% (inactive) |
| COCC(=O)Nc1ccc2c(c1)[C@@H]1C[C@H](CC(=O)NCc3ccc(-c4ccccc4)cc3)O[C@H](CO)[C@@H]1O2 | -0.847% (inactive) |
| C[C@H](CO)N1C[C@H](C)[C@@H](CN(C)Cc2ccc(C(=O)O)cc2)Oc2ccc(NS(=O)(=O)c3cn(C)cn3)cc2CC1=O | -1.33% (inactive) |
| C[C@@H]1CN([C@H](C)CO)C(=O)Cc2cc(NC(=O)Nc3cccc4ccccc34)ccc2O[C@@H]1CN(C)Cc1ccc(C(=O)O)cc1 | 2.16% (inactive) |
| C[C@H](CO)N1C[C@H](C)[C@@H](CN(C)C(=O)Cc2ccncc2)Oc2ncc(C3=CCCCC3)cc2C1=O | 4.38% (inactive) |
| COc1ccc(C#Cc2cccc(-c3nc(C(=O)O)cc4c3[C@@H](CCO)N(S(=O)C(C)(C)C)C4)c2)cc1OC (stereo partly specified) | -1.96% (inactive) |
| COc1ccccc1C#Cc1cnc2c(c1)C(=O)N([C@H](C)CO)C[C@H](C)[C@H](CN(C)S(=O)(=O)c1cn(C)cn1)O2 | -2.62% (inactive) |
| C[C@@H]1CN([C@@H](C)CO)C(=O)c2cc(NC(=O)Nc3ccccc3)ccc2O[C@H]1CN(C)C(=O)Nc1ccc(F)cc1 | 4.96% (inactive) |
| COC(=O)[C@@H]1[C@@H](CO)[C@@H]2Cn3c(ccc(-c4ccc(OC)cc4)c3=O)[C@@H]2N1S(C)(=O)=O | 4.09% (inactive) |
| O=C(CN1CCOCC1)N[C@@H]1CC[C@@H](CCNC(=O)C2CCCCC2)O[C@@H]1CO | 0.632% (inactive) |
| CO[C@H]1CN(C)C(=O)c2ccc(NC(=O)C3CCC3)cc2OC[C@@H](C)N(Cc2ccccn2)C[C@H]1C | -2.1% (inactive) |
